miR122 inh: miR-122 suppressors via Renilla sensor increase, primary screen, cell-based, Huh7 psiCHECK-miR122, Renilla luciferase, single point. 48 h. activation, % at 12.5 µM. 340,000 compounds, 0.14% hits;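 active = mean activation of 30% or more, with every replicate also reaching 30%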;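 note: 0% = median of neutral control wells and 100% = median of positive control wells; higher luciferase signal means stronger suppression of miR-122 activity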
Numbers without * were called inactive. The full list was thinned out, with hits kept by preference.

SMILES	miR122 inh
COCC#Cc1cnc2c(c1)C(=O)N([C@@H](C)CO)C[C@H](C)[C@@H](CN(C)C(=O)Cc1cccnc1)O2	5
C[C@H]1CN([C@@H](C)CO)C(=O)c2cc(C#Cc3ccccc3)cnc2O[C@H]1CN(C)C(=O)c1ccccn1	9
CCC(=O)N(C)C[C@H]1Oc2ncc(C#C[C@@H](C)O)cc2C(=O)N([C@H](C)CO)C[C@@H]1C	-4
O=C(C1CCCCC1)N1[C@H](CO)[C@@H]2c3ccccc3N(S(=O)(=O)c3ccccc3)C[C@@H]21	-96
C[C@@H]1CN([C@H](C)CO)C(=O)c2cc(NC(=O)Cc3ccccc3)ccc2O[C@@H](C)CCCCO[C@H]1CN(C)Cc1ccc(C(F)(F)F)cc1	31*
CCCNC(=O)N(C)C[C@H]1Oc2cc(C#Cc3cccc(F)c3)ccc2S(=O)(=O)N([C@H](C)CO)C[C@@H]1C	-30
C[C@H](CO)N1C[C@H](C)[C@@H](CN(C)Cc2ccc(F)cc2)Oc2cc(C#Cc3ccccn3)ccc2S1(=O)=O	-24
CO[C@@H]1CN(C)C(=O)c2cc(NC(=O)Cc3ccccc3)ccc2OC[C@H](C)N(C)C[C@H]1C	0
CCC(=O)Nc1ccc2c(c1)C(=O)N(C)C[C@H](OC)[C@@H](C)CN(C(C)=O)[C@H](C)CO2	1
C[C@H](CO)N1C[C@H](C)[C@H](CN(C)S(=O)(=O)c2cccc(F)c2)Oc2ncc(C#CC3(O)CCCC3)cc2C1=O	7
CNc1nc(NCC2CCCCC2)c2sccc2n1	43*
C[C@H](CO)N1C[C@H](C)[C@H](CN(C)C(=O)Nc2cccc3ccccc23)Oc2ncc(-c3cc4ccccc4o3)cc2C1=O	3
CCCNC(=O)N(C)C[C@H]1Oc2ncc(/C=C/c3ccccc3)cc2C(=O)N([C@H](C)CO)C[C@H]1C	-37
C[C@H](CO)N1C[C@H](C)[C@@H](CN(C)C(=O)c2ccncc2)Oc2cc(C#Cc3ccncc3)ccc2S1(=O)=O	13
CC(C)CC#Cc1ccc2c(c1)O[C@H](CN(C)C(=O)c1cnccn1)[C@H](C)CN([C@@H](C)CO)S2(=O)=O	36*
Cc1noc(C)c1S(=O)(=O)N(C)C[C@@H]1Oc2c(NC(=O)C3CCCCC3)cccc2C(=O)N([C@H](C)CO)C[C@@H]1C	-197
COc1ccc(C(=O)C2CCCN(Cc3cccn3-c3ccccn3)C2)c(OC)c1 (configuration not stated)	60*
C[C@H]1CN([C@@H](C)CO)C(=O)c2cc(-c3cccnc3)cnc2O[C@@H]1CN(C)S(C)(=O)=O	-18
CCCNC(=O)NC[C@@H]1[C@@H](c2ccc(C3=CCCC3)cc2)[C@H](CO)N1C(=O)CC	-343
CCCNC(=O)N1C[C@@H](C)[C@H](OC)CN(C)C(=O)c2cc(NS(=O)(=O)CC)ccc2OC[C@H]1C	-2
C[C@H](CO)N1C[C@H](C)[C@H](CN(C)C(=O)C2CCOCC2)Oc2ncc(-c3ccncc3)cc2C1=O	3
C[C@H](O)C#Cc1cnc2c(c1)C(=O)N([C@@H](C)CO)C[C@@H](C)[C@@H](CN(C)C(=O)CN(C)C)O2	2
COc1cccc(NC(=O)N(C)C[C@H]2Oc3ncc(C#Cc4ccccc4)cc3C(=O)N([C@H](C)CO)C[C@@H]2C)c1	5
CN1C(=O)c2cc(NS(=O)(=O)c3ccc(Cl)cc3)ccc2OC[C@H]2O[C@H](CC(=O)N3CCc4ccccc4C3)CC[C@@H]21	33*
CO[C@H]1CN(C)C(=O)c2cc(NC(C)=O)ccc2OC[C@H](C)N(C(=O)c2ccccc2)C[C@@H]1C	1
SMILES	miR122 inh
C[C@H]1CN([C@@H](C)CO)C(=O)c2cc(C#Cc3cccc(F)c3)cnc2O[C@@H]1CN(C)CC1CCOCC1	4
Cc1noc(C)c1NC(=O)N(C)C[C@@H]1Oc2ncc(C#Cc3ccc(C(F)(F)F)cc3)cc2C(=O)N([C@H](C)CO)C[C@@H]1C	5
COc1ccc(NC(=O)/C(Cl)=C(/Cl)S(=O)(=O)Cc2ccccc2)cn1	32*
COCC#Cc1cnc2c(c1)C(=O)N([C@H](C)CO)C[C@@H](C)[C@@H](CN(C)C(=O)Nc1c(C)noc1C)O2	0
C[C@H](O)C#Cc1ccc2c(c1)O[C@H](CN(C)Cc1cncnc1)[C@@H](C)CN([C@H](C)CO)S2(=O)=O	-17
C[C@@H]1CN([C@H](C)CO)S(=O)(=O)c2ccc(C#Cc3ccncc3)cc2O[C@H]1CN(C)C(=O)C1CCCCC1	-32
COCC(=O)Nc1ccc2c(c1)C(=O)N(C)[C@@H]1CC[C@H](CC(=O)N3CCc4ccccc4C3)O[C@H]1CO2	37*
C[C@@H]1CN([C@H](C)CO)C(=O)c2cc(C3=CCCC3)cnc2O[C@@H]1CN(C)C(=O)C1CCCCC1	11
CO[C@H]1CN(C)C(=O)c2cc(NC(=O)c3ccc(F)cc3)ccc2OC[C@H](C)N(C)C[C@H]1C	1
COCC#Cc1ccc2c(c1)O[C@H](CN(C)Cc1cncnc1)[C@@H](C)CN([C@H](C)CO)S2(=O)=O	-23
CC(C)CC#Cc1cnc2c(c1)C(=O)N([C@H](C)CO)C[C@H](C)[C@@H](CN(C)S(=O)(=O)c1ccccc1)O2	-18
Cc1cc(C(=O)Nc2ccc3c(c2)C(=O)N(C)[C@H]2CC[C@H](CC(=O)N[C@@H](C)c4ccccc4)O[C@H]2CO3)no1	50*
C[C@H](CO)N1C[C@H](C)[C@@H](CN(C)Cc2ccc(Oc3ccccc3)cc2)Oc2ncc(-c3cccnc3)cc2C1=O	0

Bioassay records (PubChem BioAssay)
